Ten molecules from PubChem BioAssay (NCI) can be followed below.

This is part of a sample that, as a whole, favours compounds with a hit. Of some 83,000 tested, about 20% had one in any assay.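 The endpoint reported here, percent growth, reads 100 for growth as untreated, 0 for no net growth and -100 for all cells dead.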 Unmarked numbers belong to inactive results. How the source made its calls: active means growth percent below 10; inactive means the rest.

In this assay the test system is MCF7 breast. In words: NCI-60 one-dose screen, 48 h (100 = growth as untreated, 0 = no growth, -100 = all killed). The conditions noted are these: 10 µM unless noted.
In the case of `c1csc(C2=NN3C(C2)c2ccccc2OC3c2ccncc2)c1` (stereo not given), the growth was 77.3%.
For `CCCn1c(=O)[nH]c(N)c([C@H]2c3ccccc3Oc3[nH]c(=O)n(CCC)c(=O)c32)c1=O` the value was 26.4%; for `COc1cccc(-c2nc3sccn3c2-c2ccnc(NCCCNS(=O)(=O)c3cccc(F)c3)c2)c1`, 24.8%.
For `CCCCC/C(C=C(C#N)C#N)=C/c1ccccc1` the value was 38.5%.
Regarding `C=C(C)C1CC(O)C2(C)CCCC3C2C1CC(C)C3(C)CC/C(C)=C/C(O)C1CCC(=O)c2c(OC)cc(OC)cc21` (stereo not given), the growth was 30.1%.
For the molecule `O=C1CC(=NCC(=O)n2c(-c3ccccc3)nc3ccccc32)NN1`, the growth is 72.7%.
Under `Clc1ccc2c(NCCCNc3nc(-n4ccnc4)nc4ccccc34)ccnc2c1` stands 76.5%; under `CN(CCCCCl)P(=O)(OCc1ccc([N+](=O)[O-])o1)C(F)(F)c1ccc(CC(=O)NC[C@@H](O)/C=C\[C@@H](O)[C@H](CO)Cc2ccccc2)cc1` (stereo not given in full), 59.9%.
Under `O=C1Nc2c(ccc(Cl)c2Cl)/C1=C\c1ccc(C(F)(F)F)cc1` stands 52.1%; under `O=C1CSC(=S)N1CCc1ccc(O)cc1`, 37.6%.
